About 830 (0.38%) of roughly 220,000 compounds were called active.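 Rule for the calls: active = compound inhibiting the enzyme by more than half at any dose during confirmatory dose-response retesting; inconclusive = strong single-dose inhibitors picked by rank but not retested; inactive = the rest.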 Not all results are given here. Entries with a potency or affinity are not part of this list.
Molecular target: Leucine aminopeptidase (Plasmodium falciparum (isolate 3D7)) (UniProt Q8IL11)
Experiment: P. falciparum M17LAP inhibitors, primary screen, biochemical, fluorogenic H-Leu-NHMec substrate, 1536-well (AID 1619);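 note: plate controls were full reaction with DMSO carrier for no effect and no enzyme background for full effect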
Settings: recombinant M17LAP, H-Leu-NHMec fluorogenic kinetic assay; at 30 µM; active compounds read high

Sequence of Leucine aminopeptidase (Plasmodium falciparum (isolate 3D7)) (Q8IL11 whole entry, looked up): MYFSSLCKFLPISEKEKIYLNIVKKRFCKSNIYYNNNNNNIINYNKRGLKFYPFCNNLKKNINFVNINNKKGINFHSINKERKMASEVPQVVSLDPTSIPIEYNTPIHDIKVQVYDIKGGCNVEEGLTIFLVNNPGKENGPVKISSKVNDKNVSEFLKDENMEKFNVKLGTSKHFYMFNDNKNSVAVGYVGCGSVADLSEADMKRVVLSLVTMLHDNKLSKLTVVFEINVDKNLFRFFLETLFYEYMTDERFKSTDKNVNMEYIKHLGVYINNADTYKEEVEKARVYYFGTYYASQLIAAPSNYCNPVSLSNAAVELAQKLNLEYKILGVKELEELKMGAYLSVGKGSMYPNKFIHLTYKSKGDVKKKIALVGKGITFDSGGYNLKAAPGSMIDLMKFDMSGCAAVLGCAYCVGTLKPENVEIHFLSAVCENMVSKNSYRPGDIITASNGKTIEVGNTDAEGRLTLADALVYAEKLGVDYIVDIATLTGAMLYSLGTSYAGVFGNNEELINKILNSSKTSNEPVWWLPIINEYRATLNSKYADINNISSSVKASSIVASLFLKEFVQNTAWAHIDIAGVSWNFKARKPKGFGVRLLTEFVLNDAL

inhibition, inactive:
Cc1cc(C(F)(F)F)nn1CC(=O)NNC(=S)Nc1cccc(Cl)c1 9.62%
CC1CCC/C(=N\NC(=S)NCc2ccccc2)C1 (stereo unspecified) 9.29%
CCCCOc1ncnc2c1[nH]c1ccc(OC)cc12 -0.91%
COCCOc1cc2ncnc(N3CCC(C(=O)O)CC3)c2cc1OCCOC 5.32%
Cc1cc(/C=C(/C#N)c2nc3ccccc3[nH]2)c(C)n1-c1cccc([N+](=O)[O-])c1 -7.34%
Cc1cc(/C=C(/C#N)c2nc3ccccc3[nH]2)c(C)n1-c1ccccc1C(=O)O 23%
COc1cccc(N2CCN(C(=S)NCCc3ccccc3)CC2)c1 -3.71%
CCOc1ccc(S(=O)(=O)NCCCN2CCOCC2)cc1 -8.49%
Cc1ccc2c(c1)N(C(C)C(=O)NCc1ccccn1)C(=O)CO2 (stereo unspecified) -7.53%
COc1cc(NC(=O)CSc2cc(C)c3cc(C)cc(C)c3n2)c(C(=O)O)cc1OC 15.4%
CCc1cc2c(C)ccc(C)c2nc1SCC(=O)Nc1c[nH]c(=O)[nH]c1=O 14.5%
CCc1cc2ccccc2nc1SCC(=O)Nc1cc(C)on1 4.25%
COC(=O)CSc1ncnc2scc(-c3ccccc3)c12 -1.19%
COc1cc(NC(=O)CSc2nccc(C)n2)c(C(=O)O)cc1OC 43.1%
O=C(CSc1ncnc2scc(-c3ccccc3)c12)Nc1ccc(C(=O)O)cc1 5.99%
COc1cc(NC(=O)CSc2ccccc2)c(C(=O)O)cc1OC 39.3%
COc1ccccc1NC(=O)CSc1nc2ccccc2cc1Cc1ccccc1 3.65%
CCn1c(COc2ccc3c(c2)CCCC3)nnc1SCC(=O)Nc1ccc(C(=O)OC)cc1 5.55%
Cc1ccc(CNC(=O)C2CC(=O)OC23CCCC3)c(C)c1 (stereo unspecified) 6.63%
CN(C)CCNc1c2c(nc3nnnn13)CCCC2 5.48%
O=C(NN=C1CCCC1)C1COc2ccccc2O1 (stereo unspecified) 0.87%
O=C(O)C1CC(=O)N(Cc2ccc3c(c2)OCO3)C1 (stereo unspecified) -0.32%
COC(=O)[C@@]1(Cc2ccc(F)cc2)[C@H]2c3cc(C(=O)N(C)C)n(Cc4c(CO)[nH]cc(C)c4=O)c3C[C@H]2CN1C(=O)c1ccccc1 6.87%
O=c1cc(NCC2CCCO2)[nH]c(=O)n1-c1ccc(Cl)cc1 (stereo unspecified) 3.43%
C=CCNS(=O)(=O)c1nc(C)c(Cl)c(C)c1C#N 9.01%
CC(Sc1ncc(C#N)c(N)n1)C(=O)Nc1ccccc1 (stereo unspecified) 9.93%
CCc1nnc(NS(=O)(=O)c2ccc(NC(=S)NC(=O)/C=C/c3ccccc3)cc2)s1 23.5%
CCc1nnc(NS(=O)(=O)c2ccc(NC(=O)/C=C/c3ccccc3Cl)cc2)s1 1.04%
CCc1nnc(NS(=O)(=O)c2ccc(NC(=O)COc3ccc(Cl)c(C)c3)cc2)s1 52.7%
CCc1nnc(NS(=O)(=O)c2ccc(NC(=O)OC)cc2)s1 6.85%
CCc1nnc(NS(=O)(=O)c2ccc(NC(=O)c3cccc4ccccc34)cc2)s1 15%
CCc1nnc(NS(=O)(=O)c2ccc(NC(=S)NC(=O)/C=C/c3ccc(OC)cc3)cc2)s1 40.7%
CCc1nnc(NS(=O)(=O)c2ccc(NC(=S)NC(=O)/C=C/c3ccc(F)cc3)cc2)s1 53%
CCc1nnc(NS(=O)(=O)c2ccc(N/C=C\C(=O)c3ccc4ccccc4c3)cc2)s1 12.1%
Cc1ccc(Nc2nnc(SCC(=O)NCCN3C(=O)CSC3=O)s2)cc1C 54.4%
O=C(NCCc1c[nH]c2ccccc12)c1c(Cl)nc2sccn12 -3.3%
O=C(NCc1ccncc1)c1cn(-c2ccccc2)nc1-c1cccnc1 9.29%
CCOC(=O)Cc1nnc(Nc2ccc(C)cc2C)c2ccccc12 -12.3%
CC(C)CCNC(=O)C1CCC(=O)N1C(C)C (stereo unspecified) -2.71%
N#CCCN(CC(=O)O)S(=O)(=O)c1ccccc1 -11.6%
CCc1ccc(C(=O)Nc2nnn(CC)n2)cc1 10.2%
C1CCCCCC2(CCCCC1)OCC(CN1CCOCC1)O2 (stereo unspecified) 1.36%
Cc1c(C(=O)c2ccccc2)c2ccccn2c1CCc1ccccn1 5.7%
O=C(CN1NS(=O)(=O)c2ccccc2C1=O)Nc1ccccc1OC(F)F 43.5%
CCCCc1ccc(NC(=O)CN2NS(=O)(=O)c3ccccc3C2=O)cc1 52.6%
N#Cc1cccc(NC(=O)COC(=O)c2cccc(N3C(=O)c4ccccc4C3=O)c2)c1 8.44%
CC1(c2ccccc2)NC(=O)N(CC(=O)Nc2cccc(C#N)c2)C1=O (stereo unspecified) -4.04%
O=C1CSC(c2cccnc2)N1c1ccc(F)cc1 (stereo unspecified) 9.53%
CC(=O)Nc1ccc(CN2CCCC(CO)(Cc3ccccc3C)C2)cc1 (stereo unspecified) -0.77%
Nc1nc2n(n1)C(c1ccco1)CC(c1ccc(Cl)cc1)N2 (stereo unspecified) -19.4%
Cc1cccc(OC(=O)C2C(c3ccccc3)C(C(=O)O)C2c2ccccc2)c1 (stereo unspecified) 33.4%
COc1ccc(/C=C2/SC(=O)NC2=O)cc1 25.1%
Nc1c(-c2cccc(Cl)c2)cnn1-c1cccc(C(F)(F)F)c1 5.43%
C=C1C(C(=O)Nc2ccc(OCC)cc2)C1C(=O)Nc1ccc(OCC)cc1 (stereo unspecified) -7.51%
COc1ccc(OC)c(NC(=O)C2CCCC2)c1 -9.43%
COc1ccc(OC)c(NC(=O)C2CCCCC2)c1 5.19%
CCOc1ccc(NC(=O)C2C3CCC4C(CCC32)C4(Cl)Cl)cc1 (stereo unspecified) 9.32%
CC(=O)NC(=O)NC1OC(=O)C(Cl)=C1Cl (stereo unspecified) 4.19%
Cn1nc(C(=O)NCCOc2ccccc2)c2ccccc2c1=O -0.35%
CCOC(=O)C(CSCC(=O)c1ccc(Cl)cc1)NC(=O)OC(C)(C)C (stereo unspecified) 25.7%
CCOC(=O)CSCC(NC(=O)OC(C)(C)C)C(=O)OCC (stereo unspecified) 0.56%

Source: PubChem BioAssay AID1619 (SRMLSC, 2009)
